Results on 9 compounds are retold here after PubChem BioAssay (Tox21).

Structures are written as SMILES. Inconclusive results are not listed. Activity calls are given as the source filed them. Unless noted, calls come from the whole dose curve; as a rule, active = well fitted curve in the direction sought with a large enough effect in the repeat runs; inconclusive = weak or mixed curves; inactive = no such curve, though single readings can be large; an effect the other way counts as inactive or inconclusive.

The nature of assay [1]: qHTS assay for small molecule agonists of the p53 signaling pathway (AID 651631; calls by dose curve; note: nearly all actives have a fitted effect of over 15% in size). In outline:
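p53RE-bla HCT-116 cells; compounds 16 h, 37 °C; LiveBLAzer B/G FRET substrate 2 h RT; fluorescence intensity read-out, qHTS format.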
In general terms: Quantitative high-throughput screening tests each substance at several concentrations.

Assay [2] can be described thus: qHTS assay for small molecules that induce genotoxicity in human embryonic kidney cells expressing luciferase-tagged ATAD5 (AID 651632). Note: nearly all actives have a fitted effect of over 15% in size. In outline:
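Luminescent reporter readout, HEK293T ATAD5-luc line: 16 hr drug exposure (37C, 5% CO2) followed by Amplite, 30 min RT.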

The nature of assay [3]: qHTS assay for small molecule agonists of the p53 signaling pathway - cell viability (AID 651633; calls by dose curve;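 note: p53RE-bla HCT reporter cells with a stable beta-lactamase p53 reporter; series mostly up to about 83 µM; nearly all actives have a fitted effect of over 30% in size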). In outline: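 p53RE-bla cells, seeded at 4,000 per well and rested 5 h at 37 C/5% CO2, received compounds in DMSO for 16 h at 37 C. CellTiter-Glo was then added, and luminescence was read after 30 min at room temperature to gauge cytotoxicity.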
Assay [4] in a line: qHTS assay for small molecules that induce genotoxicity in human embryonic kidney cells expressing luciferase-tagged ATAD5 - cell viability (AID 651634; calls by dose curve; note: nearly all actives have a fitted effect of over 25% in size). In outline: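 Viability read: CellTiter-Fluor fluorescence, 30 min at 37C. Cells: HEK293T, luciferase-tagged ATAD5. Exposure: 15.5 hr, 37C, 5% CO2, compound or DMSO vehicle.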
Assay [5] in a line: qHTS assay for small molecule disruptors of the mitochondrial membrane potential - cell viability (AID 720634; calls by dose curve;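 note: human HepG2 liver cancer cells; series mostly up to about 83 µM; nearly all actives have a fitted effect of over 20% in size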). The gist of the method:
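HepG2, 1 hr compound, 37 C. ATP luminescence via CellTiter-Glo, 30 min RT, same well as m-MPI.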

The nature of assay [6]: qHTS assay to test for compound auto fluorescence at 590 nm (red) in HepG2 cells (AID 720674). The gist of the method:
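Rose Bengal sodium served as the red fluorophore standard. HepG2 monolayers (overnight attachment, MEM with 10% FBS) were exposed to test compounds for 1 hr at 37 C and read at Ex 540/Em 590 nm.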

Assay [7] can be described thus: qHTS assay to test for compound auto fluorescence at 460 nm (blue) in HEK293 cells (AID 720678). In outline: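 After cell attachment (4-5 hr, 37C), compounds were pinned onto HEK293 monolayers in 10% dialyzed FBS medium. The blue channel (405/460 nm) was read following overnight culture. Equivalency was calculated against triamterene.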
Assay [8] in a line: qHTS assay to test for compound auto fluorescence at 590 nm (red) in HEK293 cells (AID 720679). In outline:
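Plates of HEK293 cells (10% dialyzed FBS) are treated with 23 nL compound or DMSO vehicle after a 4-5 hr attachment period, incubated overnight at 37C, and read for red fluorescence at 540/590nm.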

A short description of assay [9]: qHTS assay to test for compound auto fluorescence at 535 nm (green) in HEK293 cells (AID 720680).
Assay [10] can be described thus: qHTS assay to test for compound auto fluorescence at 460 nm (blue) in HEK293 cell free culture (AID 720681). In outline: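 Test compounds were pinned into cell-free culture medium (DMEM with 10% FBS) and fluorescence was read directly at Ex/Em 405/460 nm. Signals were expressed as fluorescence equivalents of triamterene, with DMSO vehicle as control.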
Assay [11] is described as follows: qHTS assay to test for compound auto fluorescence at 535 nm (green) in HEK293 cell free culture (AID 720682). In outline: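 Cell-free medium (DMEM, 10% FBS) receives compound or DMSO by pintool. Plate read directly at Ex 485/Em 535 nm. Signal converted to fluorescein equivalency.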
A short description of assay [12]: qHTS assay to test for compound auto fluorescence at 590 nm (red) in HEK293 cell free culture (AID 720683). In outline:
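Tox21 10K library compounds were pinned into cell-free DMEM with 10% FBS and fluorescence was read at excitation 540 nm. Activity is expressed as Rose Bengal sodium equivalency.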

Assay [13] is described as follows: qHTS assay to test for compound auto fluorescence at 590 nm (red) in HepG2 cell free culture (AID 720684). In outline:
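Red fluorescence (540 nm excitation, 590 nm emission) was measured after compound transfer into cell-free MEM supplemented with 10% FBS. Values are equivalencies against Rose Bengal sodium.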

The nature of assay [14]: qHTS assay to test for compound auto fluorescence at 460 nm (blue) in HepG2 cell free culture (AID 720685). The gist of the method:
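Compound (23 nL) or DMSO pinned into cell-free MEM with 10% FBS; blue fluorescence read at 405/460 nm excitation/emission, expressed as auto-fluorescence equivalency to triamterene.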

Assay [15] can be described thus: qHTS assay to test for compound auto fluorescence at 535 nm (green) in HepG2 cell free culture (AID 720686).
A short description of assay [16]: qHTS assay to test for compound auto fluorescence at 460 nm (blue) in HepG2 cells (AID 720687). In outline: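 Cells (2,000/well in MEM with 10% FBS) attached overnight at 37 C, then were exposed to compound or DMSO for 1 hr at 37 C, 5% CO2. Fluorescence read at Ex/Em 405/460 nm, expressed as triamterene-equivalent signal.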
For assay [17], the target named is Glucocorticoid receptor (Homo sapiens) (UniProt P04150). Description: qHTS assay to identify small molecule agonists of the glucocorticoid receptor (GR) signaling pathway (AID 720691; active = well fitted activation curve with a large enough effect in the signal ratio in the repeat runs, not every such curve was filed as active; the % refers to the signal ratio). In outline:
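qHTS in GR-bla HeLa cells: 4 h settling at 37 C/5% CO2, 18 h compound incubation at 37 C, 2 h LiveBLAzer B/G FRET substrate at room temperature, fluorescence intensity measured.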

For assay [18] the target is unchanged. Description: qHTS assay to identify small molecule antagonists of the glucocorticoid receptor (GR) signaling pathway (AID 720692; active = well fitted inhibition curve with a large enough effect in the signal ratio in the repeat runs, not every such curve was filed as active; the % refers to the signal ratio; note: potency is the fitted concentration of half-maximal effect). The gist of the method:
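Inhibition of glucocorticoid signalling is measured in HeLa cells with a GRE-controlled beta-lactamase reporter; cells are co-treated with compound and 5 nM dexamethasone (final) for 18 h before FRET substrate readout.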

Assay [19] is described as follows: qHTS assay to test for compound auto fluorescence at 535 nm (green) in HepG2 cells (AID 720675).
Assay [20] can be described thus: qHTS assay for small molecule disruptors of the mitochondrial membrane potential (AID 720635). The gist of the method: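 HepG2 cells (2,000/well) attached overnight at 37C, then took compound for 1 hr at 37C, 5% CO2. Mito-MPS dye was added for 30 min; fluorescence was read at 490/535 nm (monomers) and 540/590 nm (aggregates).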

Chain of Glucocorticoid receptor (Homo sapiens) (P04150 whole entry, looked up): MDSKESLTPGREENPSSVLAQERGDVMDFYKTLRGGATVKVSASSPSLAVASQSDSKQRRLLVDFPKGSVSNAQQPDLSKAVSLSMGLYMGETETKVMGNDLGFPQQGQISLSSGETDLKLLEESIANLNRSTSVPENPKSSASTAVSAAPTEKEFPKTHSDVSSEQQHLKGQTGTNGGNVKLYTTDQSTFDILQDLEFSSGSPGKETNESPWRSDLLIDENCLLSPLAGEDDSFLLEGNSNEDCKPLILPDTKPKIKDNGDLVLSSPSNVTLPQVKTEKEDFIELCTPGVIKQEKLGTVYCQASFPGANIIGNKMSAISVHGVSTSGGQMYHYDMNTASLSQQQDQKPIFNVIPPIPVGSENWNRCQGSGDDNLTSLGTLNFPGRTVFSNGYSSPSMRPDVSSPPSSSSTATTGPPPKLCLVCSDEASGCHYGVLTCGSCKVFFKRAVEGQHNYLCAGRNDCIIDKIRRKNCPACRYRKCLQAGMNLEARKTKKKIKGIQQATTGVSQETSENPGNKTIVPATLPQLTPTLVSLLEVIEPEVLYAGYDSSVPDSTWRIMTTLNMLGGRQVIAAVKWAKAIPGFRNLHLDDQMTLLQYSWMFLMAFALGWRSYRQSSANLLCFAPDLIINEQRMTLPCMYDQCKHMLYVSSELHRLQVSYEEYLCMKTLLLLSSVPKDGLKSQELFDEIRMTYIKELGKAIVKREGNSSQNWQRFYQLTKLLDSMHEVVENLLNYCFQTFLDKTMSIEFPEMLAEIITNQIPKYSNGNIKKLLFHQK

For `CC(C)(C)C(O)(CCc1ccc(Cl)cc1)Cn1cncn1` (stereo unspecified), the call in [1], in assay [2], in assay [3], in [4], in [6] and in assay [7] was inactive. Besides, the outcome in assay [8], in [9], in [10], in assay [11], in assay [12] and in assay [13] was inactive. For the same compound, the result in assay [14], in [15], in assay [16] and in [17] was inactive. Moreover, the Potency result in assay [5] was “inactive”. The Potency in [18] is 43.6 µM (active).
On to `CCCC1COC(Cn2cncn2)(c2ccc(Cl)cc2Cl)O1` (stereo unspecified), for which the compound was called inactive in assay [1], in assay [2], in assay [3], in [4], in assay [6] and in assay [7]. Besides, the call in [8], in assay [10], in assay [11], in assay [12], in assay [14] and in assay [15] was inactive. The outcome in assay [16] and in assay [17] was inactive. For the same compound, the Potency result in assay [5] and in assay [18] was “inactive” each time.
On to `CCOP(=S)(OCC)Oc1cnc2ccccc2n1`, for which the result in assay [1], in assay [2], in assay [3], in assay [4], in [6] and in [19] was inactive. Moreover, the compound was classed as inactive in assay [7], in assay [8], in assay [10], in assay [11], in assay [12] and in assay [13]. The result in assay [14], in [15], in assay [16] and in assay [17] was inactive. Besides, the Potency result in assay [18] was “inactive”.
`COC(=O)NC(=S)Nc1ccccc1NC(=S)NC(=O)OC`: the result in assay [1], in assay [2], in assay [4], in [6], in [19] and in [7] was inactive. The call in assay [8], in assay [9], in assay [10], in [11], in [12] and in [14] was inactive. Besides, the call in assay [15], in assay [16] and in assay [17] was inactive. Besides, the Potency result in assay [5], in [20] and in assay [18] was “inactive” each time.
`NCC(O)c1ccc(O)cc1` (stereo unspecified): the call in assay [1], in assay [2], in [4], in assay [6], in assay [19] and in [7] was inactive. Besides, the compound was classed as inactive in [8], in assay [9], in assay [10], in assay [11], in assay [12] and in [13]. In addition, the compound was classed as inactive in assay [14], in assay [15] and in assay [16]. Moreover, the Potency entry in [5] and in assay [20] was “inactive” in each case.
`O=S(=O)(c1ccc(O)cc1)c1ccc(O)cc1`: the compound was called inactive in assay [1], in assay [2], in assay [3], in [4], in [6] and in assay [19]. For the same compound, the result in assay [7], in assay [8], in assay [10], in [11], in assay [12] and in [13] was inactive. In addition, the compound was called inactive in assay [14], in [15], in [16] and in assay [17]. For the same compound, the Potency result in [5] and in assay [18] was “inactive” in each case.
On to `c1ccc(OP(Oc2ccccc2)Oc2ccccc2)cc1`, for which the call in assay [1], in assay [2], in assay [3], in [4], in assay [6] and in assay [19] was inactive. Further, the compound was classed as inactive in [7], in assay [8], in assay [9], in assay [10], in assay [11] and in assay [12]. In addition, the compound was called inactive in assay [14], in assay [15], in assay [16] and in assay [17]. Also, the Potency entry in [5] and in assay [18] was “inactive” each time.
Regarding `CN(C)CCO`, the call in assay [1], in [2], in assay [4], in assay [6], in assay [19] and in [7] was inactive. The outcome in [8], in [10], in assay [11], in assay [12], in assay [13] and in assay [14] was inactive. Further, the compound was called inactive in [15], in assay [16] and in assay [17]. Also, the Potency entry in assay [5], in assay [20] and in assay [18] was “inactive” throughout.
Take `OC(O)C(Cl)(Cl)Cl`: the outcome in [1], in assay [2], in [4], in assay [6], in assay [19] and in assay [7] was inactive. Also, the compound was called inactive in [8], in assay [10], in assay [11], in [12], in assay [13] and in assay [14]. The compound was classed as inactive in [15] and in [16]. The Potency entry in assay [5] and in assay [20] was “inactive” throughout.
